Results from PubChem BioAssay AID1851 (National Center for Advancing Translational Sciences (NCATS), 2009).
Screen size: about 16,000 compounds; about 5,800 (36%) were called active. Not shown: some 23% with an inconclusive outcome. Some of the results follow. Values without a mark were called inactive. Calls follow the shape of the dose curve; as a rule, active = well fitted curve in the direction sought with a large enough effect; inconclusive = small, poorly fitted or top-dose-only effect, or effect the other way; inactive = no such curve, though single readings can be large or run the other way.

target: Cytochrome P450 2C19 (Homo sapiens) (UniProt P33261); assay: Cytochrome panel assay with activity outcomes; conditions: recombinant CYP, pro-luciferin dealkylation, luminescence, p450-cyp2c19; series mostly up to 57.1 µM
Sequence (P33261 whole entry, looked up): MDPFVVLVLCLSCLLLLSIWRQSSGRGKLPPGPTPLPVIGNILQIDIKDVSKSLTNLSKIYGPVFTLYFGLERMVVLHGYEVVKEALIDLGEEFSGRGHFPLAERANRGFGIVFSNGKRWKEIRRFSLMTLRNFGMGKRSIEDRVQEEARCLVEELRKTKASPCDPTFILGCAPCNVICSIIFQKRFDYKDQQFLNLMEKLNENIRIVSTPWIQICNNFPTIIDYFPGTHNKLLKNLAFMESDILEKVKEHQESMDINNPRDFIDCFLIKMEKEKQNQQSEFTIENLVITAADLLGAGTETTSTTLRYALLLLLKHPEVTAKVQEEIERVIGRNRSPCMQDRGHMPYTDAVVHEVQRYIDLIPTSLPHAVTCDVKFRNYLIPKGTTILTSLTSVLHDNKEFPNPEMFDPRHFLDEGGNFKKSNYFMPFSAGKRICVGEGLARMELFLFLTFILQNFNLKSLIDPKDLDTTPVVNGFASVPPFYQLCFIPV
% is scaled to controls: 0 for no effect and ±100 for the full control effect.

Row | SMILES | AC50 | activity, negative = inhibition
1 | COc1cccc([C@@H]2Oc3ccc(OC)cc3C(=O)[C@H]2O)c1 | 1 µM (active) | –
2 | CNc1cc(-c2ccccc2CN(C)C)ncn1 | inactive | –
3 | CN(C)Cc1ccccc1-c1nccc(NC2CC2)n1 | inactive | –
4 | FC(F)(F)c1ccc(N2CCOCC2)c(Nc2nc3ccccc3n3cnnc23)c1 | 3.55 µM (active) | –
5 | O=C(Nc1ccc(-c2nc3ccccc3o2)cc1)c1ccc(N2CCOCC2)c([N+](=O)[O-])c1 | 5.01 µM (active) | –
6 | Cc1ccc(C(=O)C2=C(O)C(=O)N(CCCn3ccnc3)C2c2ccc(OC(C)C)cc2)o1 (stereo unspecified) | 14.1 µM (active) | –
7 | C1=C(CN2CCOCC2)COc2c1cccc2OC[C@@H]1CNCCO1 | inactive | –
8 | O=c1[nH][nH]c(C(F)(F)F)c1C=Nc1ccccc1 | inactive | –
9 | COCCn1c(=O)c(-c2ccc(F)cc2)nc2cnc(N(C)C)nc21 | inactive | –
10 | ClC(Cl)(Cl)C(N1CCN(c2ccccc2)CC1)N1CCN(c2ccccc2)CC1 | – | 21% [at 11.4 µM]
11 | CC(=O)N1CC2(CC2)CC1c1ccccc1 (stereo unspecified) | inactive | –
12 | Clc1ccc2c(c1)C1=C(C(c3ccncc3)O2)C(c2ccc(Br)cc2)n2ncnc2N1 (stereo unspecified) | 0.708 µM (active) | –
13 | O=C(Oc1ccccc1N1C(=O)C2CCCCC2C1=O)c1ccccc1 (stereo unspecified) | 25.1 µM (active) | –
14 | COc1cccc(Cn2c(=O)cnc3cnc(Nc4cccc(OC)c4)nc32)c1 | 3.98 µM (active) | –
15 | COc1cccc(C(=O)/C=C/c2ccc(SC)cc2)c1 | 0.631 µM (active) | –
16 | COc1cccc(Cn2c(NCc3cccnc3)nc3c2c(=O)n(C)c(=O)n3C)c1 | 17.8 µM (active) | –
17 | CCOC(=O)c1nnc(-c2ccccc2)nc1NCc1ccccc1 | 25.1 µM (active) | –
18 | COCCCNC(=O)CCC(=O)Nc1ccc2nc(N3CCOCC3)cc(C)c2c1 | inactive | –
19 | Cc1cc(C(=O)CSc2nnc(N)s2)c(C)n1CCc1ccc(F)cc1 | 0.794 µM (active) | –
20 | COCCNc1ncnc2ccc(-c3ccoc3)cc12 | inactive | –
21 | COc1cc(/C=C(/NC(=O)c2ccccc2)C(=O)Nc2ccccc2)c([N+](=O)[O-])cc1OC | 15.8 µM (active) | –
22 | Cc1nn(CC(O)COc2ccc3c(c2)CCC3)c(C)c1Br (stereo unspecified) | 2 µM (active) | –
23 | CN(CC(=O)O)Cc1c(O)c(Cl)cc(Cl)c1Cl | – | 40.6% [at 11.4 µM]
24 | Clc1ccccc1NN(Cc1ccccn1)c1ccccc1Cl | 3.98 µM (active) | –
25 | CCOC(=O)c1ccc(N/C(=N\S(=O)(=O)c2ccccc2C)c2ccccc2)cc1 | 7.94 µM (active) | –
26 | Cc1ccc(NC(=O)c2ccc(NCC3CCCO3)c([N+](=O)[O-])c2)cc1Cl (stereo unspecified) | 5.01 µM (active) | –

Row | SMILES | AC50 | activity, negative = inhibition
27 | O=S(=O)(c1ccccc1)N1CCC2(CCN(Cc3nccs3)CC2)CC1 | inactive | –
28 | O=S(=O)(c1ccc(F)cc1)n1ccc(-c2cnc(-c3ccccc3)s2)n1 | 8.91 µM (active) | –
29 | C=CCC(NCc1ccco1)c1ccc(OC)cc1 (stereo unspecified) | 5.01 µM (active) | –
30 | CCn1c(-c2ccccc2Cl)nn(CC(=O)Nc2ccccc2OC)c1=S | 0.891 µM (active) | –
31 | N#C[C@H]1CN[C@H](N)N[C@@H]1N | – | 14.3% [at 11.4 µM]
32 | C[C@@H](C(=O)Nc1ccc2ccccc2c1)[C@H]1C[C@]1(C)[C@H](NS(=O)(=O)c1ccc2ccccc2c1)c1ccccc1 | 0.251 µM (active) | –
33 | CCCc1nnc(SCC(=O)N2CCCCC2)n1CCCOC | inactive | –
34 | C/C(CCN1CCc2nc(-c3ccccc3)c(-c3ccccc3)cc2C1)=N\O[C@@H](C)c1cn([C@@H]2COC[C@@H]2O)nn1 | – | 3.9% [at 11.4 µM]
35 | COc1cc(C(=O)OC(C)C(=O)Nc2ccc3c(c2)OCO3)ccc1OCc1c(C)noc1C (stereo unspecified) | 14.1 µM (active) | –
36 | CN1CCN(c2ncc3ncc(=O)n(Cc4ccc(F)cc4)c3n2)CC1 | inactive | –
37 | COc1ccc(C=O)cc1COc1ccc(C)cc1[N+](=O)[O-] | 2.24 µM (active) | –
38 | CCOc1ccc(NC(=O)c2ccc(OC)cc2)cc1 | inactive | –
39 | CC(C)NC(=O)N1CCC2(CC1)CCN(C(=O)c1ccncc1)CC2 | inactive | –
40 | O=c1oc2c(Cl)cc(Cl)cc2cc1-c1nnc(Nc2ccccc2F)s1 | inactive | –
41 | Cc1ccc(NS(=O)(=O)c2cc(C(=O)N3CCc4ccccc4C3)ccc2Cl)cc1 | 1.58 µM (active) | –
42 | O=S(=O)(c1ccccc1)N1CCN(c2cc(-c3ccccc3)nc3ncnn23)CC1 | 11.2 µM (active) | –
43 | COc1ccc(S(=O)(=O)NCCC(=O)NCc2ccc(F)cc2)cc1 | inactive | –
44 | COc1ccc(N2CCN(C(=S)Nc3cc(C)cc(C)c3)CC2)cc1 | inactive | –
45 | C[N+]1(C)CCc2cc3c(cc2[C@@H]1[C@@H]1C(=O)Oc2c1ccc1c2OCO1)OCO3 | inactive | –
46 | COc1ccccc1NC(=O)[C@H](COCc1ccccc1)NC(=O)OC(C)(C)C | 3.55 µM (active) | –
47 | CCN=C(Nc1cccc(F)c1)SC1CC(=O)N(c2ccc(OC)cc2)C1=O (stereo unspecified) | 3.98 µM (active) | –
48 | CC(=O)N1CCC[C@@]2(CCN(c3ncccn3)C2)C1 | inactive | –
49 | O=C(NCCc1ccc(Cl)cc1)c1ncn[nH]1 | inactive | –
50 | COc1ccc2cc(C(=O)CCC(=O)O)ccc2c1 | 2 µM (active) | –
51 | CO[C@@H]1COC(=O)CC=C[C@@H](C)[C@@H]2C=C[C@H](O)[C@@H](COC(=O)C/C=C\[C@H]1C)O2 | – | -32.3% [at 11.4 µM]
52 | C[C@@H](CCc1ccc(O)cc1)NCCc1ccc(O)c(O)c1 | inactive | –

Row | SMILES | AC50 | activity, negative = inhibition
53 | CCNc1ncc2nc(-c3ccccc3)c(=O)n(CCc3ccccc3)c2n1 | 1 µM (active) | –
54 | Cc1ccc(CNC(=O)Cn2c(=O)oc3ccccc32)o1 | 3.55 µM (active) | –
55 | C=C(C)C1Cc2nc(N)nc(C)c2C1 (stereo unspecified) | inactive | –
56 | Cc1ccc(C2(C)NC(=O)N(CC(=O)Nc3cc(C)on3)C2=O)cc1 (stereo unspecified) | inactive | –
57 | COCCNc1ccnc(-c2ccccc2CN(C)C)n1 | inactive | –
58 | Cc1ccccc1-c1nc(NC2CC2)c2ccccc2n1 | inactive | –
59 | Cc1noc(NS(=O)(=O)c2cccc3c(N(C)C)cccc23)c1C | inactive | –
60 | CC1(C)CC(=O)C(C=NCCN2CCN(C(=S)Nc3ccc(F)cc3)CC2)=C(O)C1 | 10 µM (active) | –
61 | c1ccc([C@@H]2CN3CCSC3=N2)cc1 | inactive | –
62 | C=CCSc1nc2ccccc2n1C(=O)/C=C/c1cc(OC)c(OC)c(OC)c1 | 2.24 µM (active) | –
63 | Cc1ccc(NCC(=O)N/N=C\c2ccc([N+](=O)[O-])o2)cc1 | 8.91 µM (active) | –
64 | O=C(NCCc1ccc(Cl)cc1)C1CCN(S(=O)(=O)N2CCC3(CC2)OCCO3)CC1 | 4.47 µM (active) | –
65 | COc1ccc(C(=O)N2CCC[C@@]3(CCN(Cc4ccc(C#N)cc4)C3)C2)cc1 | inactive | –
66 | COc1ccc(Nc2ncc(C(=O)N3CCN(c4ccc(F)cc4)CC3)c3ccccc23)cc1 | 2.24 µM (active) | –
67 | N#Cc1ccc(CN2CCCC3(CCN(S(=O)(=O)c4ccccc4)CC3)C2)cc1 | 15.8 µM (active) | –
68 | COc1cccc(CNCc2ccc(SC)cc2)c1OC | 0.251 µM (active) | –
69 | CSc1ccccc1NC(=O)CSCc1ccc(C)cc1 | 1.78 µM (active) | –
70 | CCN(Cc1ccccc1)Cc1cccc([N+](=O)[O-])c1 | 5.62 µM (active) | –
71 | CC(C)n1nnnc1SCC(=O)NCCc1ccccc1 | 7.94 µM (active) | –
72 | CO[C@@H]1COC(=O)[C@H](CCSC)NC(=O)C/C=C\[C@@H](C)COC(=O)[C@@H]2CCCN2C(=O)C/C=C\[C@H]1C | – | 43.9% [at 11.4 µM]
73 | Cc1cccc(NCCNc2cccc(C)c2)c1 | 2.82 µM (active) | –
74 | N#Cc1c(N2CCN(C(=O)c3ccccc3Cl)CC2)nc(-c2ccccc2)c2c1CCCC2 | 3.98 µM (active) | –
75 | CCCn1cnc2c1c(=O)n(CCCCC(C)=O)c(=O)n2C | inactive | –
76 | CCCC[C@@H]1C[C@H]1C(NC(=O)c1ccc(-c2ccccc2)cc1)c1ccc(-c2ccccc2)cc1 (stereo partly specified) | inactive | –
77 | NNc1nncc2ccccc12 | inactive | –
78 | CC(C)c1ccc(NC(=O)N(CCc2nc3ccccc3[nH]2)C2CCCC2)cc1 | 7.08 µM (active) | –

Row | SMILES | AC50 | activity, negative = inhibition
79 | Cc1cnc(CNc2cc(-c3ccccc3Cl)ncn2)cn1 | inactive | –
80 | CCCCCC1=C2CNC(Cc3ccccc3)(C(=O)OC)C=C2C(C)C1=O (stereo unspecified) | 6.31 µM (active) | –
81 | Cn1c(-c2ccccc2)cnc1N | inactive | –
82 | CC(C)NC(=O)N1CC[C@@]2(CCCN(C(=O)c3cccn3C)C2)C1 | inactive | –
83 | COc1ccc2c(c1)nc(SCC(=O)c1ccc(Br)s1)n2C | 0.398 µM (active) | –
84 | COc1ccccc1-c1cc(NCc2cnc(C)cn2)ncn1 | 15.8 µM (active) | –
85 | O=C(COc1ccc2ccccc2c1Br)NNC(=O)Nc1ccccc1 | 3.55 µM (active) | –
86 | Cc1c(NC(=O)CSc2nnc3c4ccccc4n(CCc4ccccc4)c3n2)c(=O)n(-c2ccccc2)n1C | 25.1 µM (active) | –
87 | CN1CCN(C(c2ccccc2)c2ccccc2)CC1 | inactive | –
88 | COC(=O)[C@H]1C[C@@H]1[C@H](NC(=O)c1ccccc1)c1ccccc1 | 7.94 µM (active) | –
89 | COc1ccc(C[C@@](C)(N)C(=O)O)cc1OC | inactive | –
90 | NCCCCNS(=O)(=O)c1ccc2c(Cl)cccc2c1 | 0.00251 µM (active) | –
91 | COc1ccc(/C=N/NC(N)=S)cc1OC(=O)c1cccc2ccccc12 | 2 µM (active) | –
92 | CCOc1ccccc1/C=C(\C#N)C(N)=O | – | -18.7% [at 11.4 µM]
93 | COc1ccc(-c2nc3cnc(N4CCOCC4)nc3n(CCc3ccccc3)c2=O)cc1 | inactive | –
94 | CCOC(=S)SCC(=O)O | – | 38.2% [at 11.4 µM]
95 | CSc1ccccc1N1CCN(C(=O)Nc2ccc3c(c2)NC(=O)CO3)CC1 | 7.94 µM (active) | –
96 | COc1ccc(-c2nc(C(=O)N3CCN(C)CC3)sc2-c2ccc(OC)cc2)cc1 | inactive | –
97 | O=C(CCc1ccccc1)Nc1ncn[nH]1 | inactive | –
98 | Cc1cc(C(=O)N[C@H](c2ccccc2)[C@@]2(C)C[C@@H]2[C@@H](C)C(=O)Nc2ccc3ccccc3c2)n(C)n1 | 15.8 µM (active) | –
99 | NC(=NC1C2CC3CC(C2)CC1C3)Nc1ccc(I)cc1 (stereo unspecified) | 5.01 µM (active) | –
100 | COC(=O)c1sccc1NC(=O)CSc1ccc(Cl)cc1 | 7.08 µM (active) | –
101 | Cc1cccc(OCCn2c(S(=O)(=O)O)nc3ccccc32)c1 | inactive | –
